Among the data in PubChem BioAssay AID1851 (National Center for Advancing Translational Sciences (NCATS), 2009) are AC50 and activity, negative = inhibition values, retold here.

Structures are written as SMILES. The campaign covered roughly 16,000 compounds. About 5,800 (36%) were called active. About 23% were inconclusive and are not listed. Calls come from the whole dose curve; as a rule, active = well fitted curve in the direction sought with a large enough effect; inconclusive = small, poorly fitted or top-dose-only effect, or effect the other way; inactive = no such curve, though single readings can be large or run the other way. The list shows a part of the results.
% is set by controls: 0 for no effect and ±100 for the full control effect.

In the experiment the target is Cytochrome P450 2C19 (Homo sapiens) (UniProt P33261). The experiment can be described thus: Cytochrome panel assay with activity outcomes. The note with it: recombinant CYP, pro-luciferin dealkylation, luminescence, p450-cyp2c19; series mostly up to 57.1 µM.
Chain of Cytochrome P450 2C19 (Homo sapiens) (P33261 whole entry, looked up): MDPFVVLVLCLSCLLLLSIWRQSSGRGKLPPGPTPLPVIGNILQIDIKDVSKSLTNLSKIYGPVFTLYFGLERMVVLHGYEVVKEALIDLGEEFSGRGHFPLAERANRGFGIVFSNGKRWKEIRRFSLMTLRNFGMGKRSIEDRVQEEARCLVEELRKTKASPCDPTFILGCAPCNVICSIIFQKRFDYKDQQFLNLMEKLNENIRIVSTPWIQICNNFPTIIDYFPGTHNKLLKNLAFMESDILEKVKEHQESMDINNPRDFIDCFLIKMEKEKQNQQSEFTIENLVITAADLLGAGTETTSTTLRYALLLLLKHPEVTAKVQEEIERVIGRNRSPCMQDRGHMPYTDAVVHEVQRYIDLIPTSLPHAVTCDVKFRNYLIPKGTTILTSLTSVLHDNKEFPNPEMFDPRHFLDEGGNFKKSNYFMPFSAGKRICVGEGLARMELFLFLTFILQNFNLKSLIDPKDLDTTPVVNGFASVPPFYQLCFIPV
`O=C(Cn1cnc2ccccc2c1=O)NCCC(=O)Nc1ccc2c(c1)OCCO2`: the AC50 – broadly, the concentration giving half of the maximal activity seen – is “inactive”.

Regarding `Nc1nc2c(C(=O)NCc3cccs3)nnn2c2cccc(Cl)c12`, the activity, negative = inhibition was 12.5% [at 11.4 µM] (inactive).

For the compound `O=C(CCc1ccccc1)NNC(=O)c1ccco1`, the AC50 entry is “inactive”.

`COc1ccc(-n2c(=O)c(C)nc3cnc(N4CCOCC4)nc32)cc1`: the AC50 result is “inactive”.

In the case of `Cc1ccc2[nH]c(=O)c(NC(N)=S)nc2c1`, the concentration at half-maximal activity (AC50) is 20000 nM (active).

As for `COc1cccc(Nc2ncc3nc(-c4ccccc4)c(=O)n(C)c3n2)c1`, the AC50 result was “inactive”.

For `Cn1c(=O)c(-c2cc(F)cc(F)c2)nc2cnc(N3CCOCC3)nc21`, the AC50 result was “inactive”.

With `COc1ccc(CNc2ncncc2-c2ccccc2C)c(OC)c1`, the AC50 was 1580 nM (active).

Turning to `COC(=O)[C@@]1(Cc2ccc(OC)cc2)[C@H]2c3cc(C(=O)N4CCCC4)n(Cc4cc(F)cc5c4OCOC5)c3C[C@H]2CN1C(=O)c1ccccc1`, the half-maximal activity concentration (AC50) is 7940 nM (active).

Take `COCc1nc2c([nH]1)c(=O)n(C)c(=O)n2CC(C)C`: the AC50 entry is “inactive”.

Consider `CN(C)CCCn1cc(C2=C(c3c[nH]c4ccccc34)C(=O)NC2=O)c2ccccc21`, for which the AC50 result is “inactive”.

As to `Nc1cc(Cl)ccc1Oc1ccccc1`, the concentration at half-maximal activity (AC50) was 3980 nM (active).

On to `O=C(CC1(O)CCCCC1)OC1CCCC1`, for which the AC50 is 1580 nM (active).

In the case of `CC(C)c1cc(C(F)(F)F)nc(NNc2nc(C(C)C)cc(C(F)(F)F)n2)n1`, the AC50 was 2510 nM (active).

`CN(Cc1ccco1)C(=O)C1CCC(=O)N1Cc1ccc(F)cc1` (configuration not stated): the AC50 was 17800 nM (active).

Turning to `O=C1C2=C(NC(=S)NC2c2ccc(Cl)cc2)NC(c2ccc(Cl)cc2)N1c1ccc(Cl)cc1` (configuration not stated), the AC50 was 2240 nM (active).

For `CSCC[C@@H]1NC(=O)C/C=C\[C@@H](C)COC(=O)[C@H](C)COC1=O`, the activity, negative = inhibition was -10.8% [at 11.4 µM] (inactive).

As for `CCn1c(-c2ccccc2Cl)nn(CC(=O)Nc2ccc(OC)cc2)c1=S`, the AC50 was 3550 nM (active).

With `O=C(NC1CCCC1)c1cccnc1N1CCCCCC1`, the AC50 is 8910 nM (active).

As to `CN(CCCNC(=O)C1CCC(=O)N1Cc1ccccc1Cl)c1ccccc1` (configuration not stated), the AC50 is 10000 nM (active).

In the case of `CCNc1ncc2nc(-c3ccccc3)c(=O)n(C3CC3)c2n1`, the AC50 result was “inactive”.

Turning to `O=C(CN1CCN(C2CCCCC2)CC1)NCCC1=CCCCC1`, the AC50 result was “inactive”.

On to `COc1ccc(C(=O)N2CCC3(CCN(Cc4cc(C(F)(F)F)cc(C(F)(F)F)c4)CC3)CC2)cc1`, for which the AC50 result is “inactive”.

Consider `O=C(c1ccc(Br)cc1)c1cc([N+](=O)[O-])ccc1N1CCCCC1`, for which the AC50 is 1260 nM (active).

Take `Oc1ccc(CNCc2ccccc2)c2cccnc12`: the activity, negative = inhibition is -5.63% [at 11.4 µM] (inactive).

With `Cc1ccc(SCc2[nH]nc3c2C(C(C)C)C(C#N)=C(N)O3)cc1` (configuration not stated), the AC50 was 3160 nM (active).

For the compound `COc1cc(C)ccc1OCCCOc1ccccc1Br`, the AC50 was 501 nM (active).

Consider `C=CC[C@@H]1C=C[C@H](O/N=C\[C@@H](C)[C@H](OCc2ccccc2)C(C)C)[C@H](CO)O1`, for which the activity, negative = inhibition was -27.4% [at 11.4 µM] (inactive).

As for `COc1cccc(-c2cc(C(=O)N/N=C/c3ccc(OC)c(COC(C)=O)c3)c3ccccc3n2)c1`, the AC50 was 2510 nM (active).

`Cc1ccc(C)c(Nc2nc3nonc3nc2N2CCOCC2)c1`: the half-maximal activity concentration (AC50) is 25100 nM (active).

On to `CC(NC(=O)c1ccc(N2CCCC2=O)cc1)c1ccccc1` (configuration not stated), for which the AC50 result is “inactive”.

For `CO[C@H]1C=CO[C@]2(C)Oc3c(C)c(O)c4c(O)c(c5c(c4c3C2=O)NC2(CCN(CC(C)C)CC2)N=5)=NC(=O)C(C)=CC=C[C@@H](C)[C@@H](O)[C@@H](C)[C@@H](O)[C@@H](C)[C@@H](OC(C)=O)[C@@H]1C`, the AC50 result was “inactive”.

As to `O=C(O)/C=C\C(=O)Nc1ccc2c(c1)-c1ccccc1C2`, the activity, negative = inhibition was -24.1% [at 11.4 µM] (inactive).

`CC(=O)[C@H]([C@@H](c1ccccc1)N1CCOCC1)N1CCOCC1`: the activity, negative = inhibition was 7.37% [at 11.4 µM] (inactive).

For `CCOc1ccc(NC(=O)CCNS(=O)(=O)c2ccc3c(c2)c(=O)n(C)c(=O)n3C)cc1`, the AC50 entry was “inactive”.

Turning to `CN(C)S(=O)(=O)c1nc(Cl)c2[nH]cnc2n1`, the activity, negative = inhibition was 24.6% [at 11.4 µM] (inactive).

Consider `CCn1c(-c2ccccc2Cl)nn(CC(=O)Nc2ccccc2OC)c1=S`, for which the concentration at half-maximal activity (AC50) is 891 nM (active).

For the compound `COc1cc(C=O)ccc1OCCOCCOc1ccccc1Cl`, the AC50 is 1260 nM (active).

On to `CN(C)CN1C(=O)S/C(=C2/C(=O)N(CN(C)C)c3ccccc32)C1=O`, for which the activity, negative = inhibition was 21.4% [at 11.4 µM] (inactive).

As to `C[C@@H](N1CCOCC1)[C@@](O)(c1ccccc1)c1ccccn1`, the activity, negative = inhibition was 5.67% [at 11.4 µM] (inactive).

Take `N[C@H](C(=O)O)[C@@H]1[C@@H](C(=O)O)C1(F)F`: the AC50 result was “inactive”.

Turning to `c1ccc2c(c1)CCCc1cc(NCCN3CCOCC3)nnc1-2`, the activity, negative = inhibition is 38% [at 25.6 µM] (inactive).

With `O=C(O)c1cc2ccccc2c(Cc2cc3ccccc3c(C(=O)O)c2O)c1O` (tested in a mixture with another compound), the activity, negative = inhibition is -22.9% [at 25.6 µM] (inactive).

With `O=C(O)/C=C\C(=O)Nc1ncn[nH]1`, the activity, negative = inhibition was 10.9% [at 11.4 µM] (inactive).

As to `N[C@@H](CC1=CS(=O)(=O)c2ccc(Cl)cc21)C(=O)O`, the activity, negative = inhibition was -36.6% [at 11.4 µM] (inactive).

On to `CN1CCN(c2nc(-c3cccnc3)nc3ccccc23)CC1`, for which the AC50 entry is “inactive”.

`CC(C)[C@@H]1[C@H]2CC[C@H](C2)[C@H]1N`: the AC50 result is “inactive”.

As to `COc1cc(/C=N/NC(N)=O)c(Br)cc1OCC(=O)Nc1ccccc1C`, the AC50 is 11200 nM (active).

As for `CO[C@H]1COC(=O)[C@@H](C)COC(=O)[C@@H](Cc2ccccc2)NC(=O)C/C=C\[C@H]1C`, the activity, negative = inhibition was 10.6% [at 11.4 µM] (inactive).

Regarding `Cc1ccccc1-c1cncnc1Nc1ccccc1`, the AC50 is 3160 nM (active).

In the case of `COc1cc(C)ccc1OCCCOc1ccccc1Cl`, the AC50 was 1120 nM (active).

As for `O=C(c1[nH]o[n+](=O)c1C(=O)c1csc2ccccc12)c1csc2ccccc12`, the AC50 was 1000 nM (active).

`CC(C)CNC(=O)CCCc1c[nH]c2ccccc12`: the AC50 was 2240 nM (active).

Regarding `CC(O)CN(CCC(N)=O)CCC(N)=O` (configuration not stated), the AC50 result is “inactive”.

For `CC(C)NC(=O)N1CCCC2(CCN(C(=O)c3ccco3)CC2)C1`, the AC50 result was “inactive”.

`CSc1nnc(-c2sc(-c3ccccc3)nc2C)n1C`: the AC50 result is “inactive”.

Regarding `C[C@@H](c1ccccc1)N1C(=O)[C@@H]2[C@H]3C(=CC[C@H]2C1=O)C(=O)[C@H]1O[C@H]1[C@H]3O`, the activity, negative = inhibition is 18.8% [at 11.4 µM] (inactive).

With `COC(=O)C/C=C\[C@@H](C)[C@@H](/C=N\O[C@@H](C)c1cn([C@H]2COC[C@H]2O)nn1)NS(=O)(=O)c1ccc(C)cc1`, the activity, negative = inhibition is -9.22% [at 11.4 µM] (inactive).

Turning to `Cc1cccc(Sc2c([N+](=O)[O-])ncn2C)n1`, the AC50 result was “inactive”.

With `Cc1ccc(C2=Nc3ccccc3S[C@@H](c3cccc([N+](=O)[O-])c3)C2)cc1`, the AC50 was 3980 nM (active).

For `CN(CC(=O)N1CCN(c2ccccc2)CC1)S(=O)(=O)c1cnc[nH]1`, the AC50 was 2240 nM (active).

In the case of `C/C(=C(/CCO)SSC[C@@H]1CCCO1)N(C=O)Cc1cnc(C)nc1N`, the activity, negative = inhibition is -29% [at 25.6 µM] (inactive).

Turning to `COc1ccccc1OCCCOc1ccc([N+](=O)[O-])cc1Cl`, the half-maximal activity concentration (AC50) was 316 nM (active).

Take `O=C(Nc1ccc(Br)cc1)C1CCC(=O)N1Cc1ccccc1Cl` (configuration not stated): the AC50 is 631 nM (active).

In the case of `CCCCOc1ccc(C(=O)CCN2CCCCC2)cc1`, the AC50 entry is “inactive”.

Regarding `CO[C@@H]1COC(=O)[C@H]2CCCN2C(=O)[C@@H](C)COC(=O)C/C=C\[C@H]1C`, the activity, negative = inhibition was 91.7% [at 11.4 µM] (inactive).

Turning to `O=S(=O)(O)[C@@H](CO)c1ccccc1` (tested in a mixture with another compound), the activity, negative = inhibition is -9.78% [at 11.4 µM] (inactive).

With `CCCC(C(=O)Nc1nccs1)c1ccccc1` (configuration not stated), the AC50 was 3160 nM (active).

`CCC(Sc1nc2cc3c(cc2c(=O)n1Cc1ccco1)OCO3)C(=O)Nc1ccccc1OC` (configuration not stated): the concentration at half-maximal activity (AC50) is 2510 nM (active).

Take `COc1ccccc1CNc1cc(-c2ccccc2OC)ncn1`: the concentration at half-maximal activity (AC50) was 1580 nM (active).

As for `CN(C)CCn1nnnc1SCC1=C(C(=O)O)N2C(=O)[C@@H](NC(=O)Cc3csc(N)n3)[C@@H]2SC1`, the activity, negative = inhibition was 16.7% [at 25.6 µM] (inactive).

On to `CCOc1ccc(Cl)cc1CNCCNCC(C)O` (configuration not stated), for which the AC50 result was “inactive”.

In the case of `CC(C)(Oc1ccc([C@@H]2CC2(Cl)Cl)cc1)C(=O)O`, the AC50 entry was “inactive”.

On to `CC(C)N(CCNC(=O)C1CCC(=O)N1Cc1ccc(F)cc1)Cc1ccccc1` (configuration not stated), for which the AC50 was 2820 nM (active).

As for `COc1ccc(O[C@H]2C=C[C@@H](c3ccccc3)O[C@H]2COC(=O)N2CCCCC2)cc1`, the AC50 is 501 nM (active).

Take `CCCc1cc(=O)oc2cc(OCc3nn[nH]n3)ccc12`: the half-maximal activity concentration (AC50) was 25100 nM (active).

On to `C[C@@H]1O[C@H]2C3=C(C(=O)[C@H]4O[C@@H]4[C@H]3O)[C@@H]1[C@@H]1[C@@H](C)OC=C3[C@H](O)[C@H]4O[C@@H]4/C(=N\OCc4ccccc4)[C@]312`, for which the AC50 was 631 nM (active).

Consider `CCC(C#CCN1CCCCC1)(CC)OCCC#N`, for which the AC50 was 14100 nM (active).

With `Cc1c(Cl)cccc1NC(=O)c1ccc(-n2ccnc2)nc1`, the AC50 is 44.7 nM (active).

As for `Cc1ccc(S(=O)(=O)c2cc3ccccc3oc2=Nc2ccc3c(c2)OCO3)cc1`, the AC50 is 4470 nM (active).

In the case of `O=C(O)Cn1ccnc1[N+](=O)[O-]`, the activity, negative = inhibition is 4.05% [at 11.4 µM] (inactive).

On to `C=C1c2cccc(O)c2C(O)=C2C(=O)[C@@]3(O)C(O)=C(C(N)=O)C(=O)[C@@H](N(C)C)[C@@H]3[C@@H](O)[C@H]12`, for which the AC50 entry was “inactive”.
